Experimental data as given in PubChem BioAssay.
The source made the active and inactive calls.

Tests used:
[1] = small molecules captured by biotinylated probe aFSTL3 – biochemical, small-molecule microarray, fluorescence 635/667, stem cell growth factor project, primary screen (AID 1064); conditions: higher = more signal;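 also: measures binding of the biotinylated anti-FSTL3 antibody to printed compounds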
[2] = binders from COS7 lysate, DM2A8 probe, primary screen, torsin A project, cell lysate, small-molecule microarray, fluorescence 635/667 (AID 1065); conditions: higher = more signal, COS7 lysate expressing mutant human TOR1A
[3] = small molecules captured by biotinylated probe aFGF2 – biochemical, small-molecule microarray, fluorescence 635/667, stem cell growth factor project, primary screen (AID 1067); conditions: higher = more signal;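 also: measures binding of biotinylated aFGF2 protein to printed compounds on slides; z-score merges feature fluorescence and signal-to-noise across triplicate slides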
[4] = small molecules captured by biotinylated probe aFGF10 – biochemical, small-molecule microarray, fluorescence 635/667, stem cell growth factor project, primary screen (AID 1071); conditions: higher = more signal;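 also: score merges 667 nm spot intensity and signal to noise from triplicate slides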
[5] = target: Neurogenic locus notch homolog protein 2 (Homo sapiens) (UniProt Q04721); test: small molecules binding Notch2 protein – biochemical, small-molecule microarray, 635 nm fluorescence, stem cell growth factors, primary screen (AID 1073); conditions: higher = more signal
[6] = target: Pro-neuregulin-1, membrane-bound isoform (Homo sapiens) (UniProt Q02297); test: small molecules binding neuregulin-1 protein – biochemical, small-molecule microarray, fluorescence 635/667, psychiatric disease protein project, primary screen (AID 1075); conditions: NRG1 binding, 635 nm fluorescence, higher = more signal;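 also: score combines 667 nm spot fluorescence with signal to noise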
[7] = test system: Neuregulin-1 EGF-like domain; test: small molecules binding NRG1 EGF domain – biochemical, small-molecule microarray, 635 nm fluorescence, primary screen (AID 1081); conditions: higher = more signal;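 also: binding of the protein to compounds printed on small-molecule microarray slides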
[8] = FRG1 expression reporter modulators in myotubes – cell-based, C2C12 myotubes, firefly/Renilla luciferase, luminescence, FRG1 inhibition for FSHD, primary screen (AID 1084); conditions: FRG1 promoter luciferase, higher = more signal, called active from +8 up or from −8 down
[9] = small molecules captured by biotinylated probe aFST – biochemical, small-molecule microarray, fluorescence 635/667, stem cell growth factor project, primary screen (AID 1086); conditions: higher = more signal;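 also: score merges 667 nm fluorescence with signal-to-noise of each printed compound spot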
[10] = binders of probe aHhip on microarray, primary screen, stem cell growth factor project, biochemical, small-molecule microarray, fluorescence 635/667 (AID 1087); conditions: higher = more signal;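 also: score merges spot fluorescence at 667nm with spot signal to noise ratio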

Chain of Neurogenic locus notch homolog protein 2 (Homo sapiens) (Q04721 whole entry, looked up, canonical isoform): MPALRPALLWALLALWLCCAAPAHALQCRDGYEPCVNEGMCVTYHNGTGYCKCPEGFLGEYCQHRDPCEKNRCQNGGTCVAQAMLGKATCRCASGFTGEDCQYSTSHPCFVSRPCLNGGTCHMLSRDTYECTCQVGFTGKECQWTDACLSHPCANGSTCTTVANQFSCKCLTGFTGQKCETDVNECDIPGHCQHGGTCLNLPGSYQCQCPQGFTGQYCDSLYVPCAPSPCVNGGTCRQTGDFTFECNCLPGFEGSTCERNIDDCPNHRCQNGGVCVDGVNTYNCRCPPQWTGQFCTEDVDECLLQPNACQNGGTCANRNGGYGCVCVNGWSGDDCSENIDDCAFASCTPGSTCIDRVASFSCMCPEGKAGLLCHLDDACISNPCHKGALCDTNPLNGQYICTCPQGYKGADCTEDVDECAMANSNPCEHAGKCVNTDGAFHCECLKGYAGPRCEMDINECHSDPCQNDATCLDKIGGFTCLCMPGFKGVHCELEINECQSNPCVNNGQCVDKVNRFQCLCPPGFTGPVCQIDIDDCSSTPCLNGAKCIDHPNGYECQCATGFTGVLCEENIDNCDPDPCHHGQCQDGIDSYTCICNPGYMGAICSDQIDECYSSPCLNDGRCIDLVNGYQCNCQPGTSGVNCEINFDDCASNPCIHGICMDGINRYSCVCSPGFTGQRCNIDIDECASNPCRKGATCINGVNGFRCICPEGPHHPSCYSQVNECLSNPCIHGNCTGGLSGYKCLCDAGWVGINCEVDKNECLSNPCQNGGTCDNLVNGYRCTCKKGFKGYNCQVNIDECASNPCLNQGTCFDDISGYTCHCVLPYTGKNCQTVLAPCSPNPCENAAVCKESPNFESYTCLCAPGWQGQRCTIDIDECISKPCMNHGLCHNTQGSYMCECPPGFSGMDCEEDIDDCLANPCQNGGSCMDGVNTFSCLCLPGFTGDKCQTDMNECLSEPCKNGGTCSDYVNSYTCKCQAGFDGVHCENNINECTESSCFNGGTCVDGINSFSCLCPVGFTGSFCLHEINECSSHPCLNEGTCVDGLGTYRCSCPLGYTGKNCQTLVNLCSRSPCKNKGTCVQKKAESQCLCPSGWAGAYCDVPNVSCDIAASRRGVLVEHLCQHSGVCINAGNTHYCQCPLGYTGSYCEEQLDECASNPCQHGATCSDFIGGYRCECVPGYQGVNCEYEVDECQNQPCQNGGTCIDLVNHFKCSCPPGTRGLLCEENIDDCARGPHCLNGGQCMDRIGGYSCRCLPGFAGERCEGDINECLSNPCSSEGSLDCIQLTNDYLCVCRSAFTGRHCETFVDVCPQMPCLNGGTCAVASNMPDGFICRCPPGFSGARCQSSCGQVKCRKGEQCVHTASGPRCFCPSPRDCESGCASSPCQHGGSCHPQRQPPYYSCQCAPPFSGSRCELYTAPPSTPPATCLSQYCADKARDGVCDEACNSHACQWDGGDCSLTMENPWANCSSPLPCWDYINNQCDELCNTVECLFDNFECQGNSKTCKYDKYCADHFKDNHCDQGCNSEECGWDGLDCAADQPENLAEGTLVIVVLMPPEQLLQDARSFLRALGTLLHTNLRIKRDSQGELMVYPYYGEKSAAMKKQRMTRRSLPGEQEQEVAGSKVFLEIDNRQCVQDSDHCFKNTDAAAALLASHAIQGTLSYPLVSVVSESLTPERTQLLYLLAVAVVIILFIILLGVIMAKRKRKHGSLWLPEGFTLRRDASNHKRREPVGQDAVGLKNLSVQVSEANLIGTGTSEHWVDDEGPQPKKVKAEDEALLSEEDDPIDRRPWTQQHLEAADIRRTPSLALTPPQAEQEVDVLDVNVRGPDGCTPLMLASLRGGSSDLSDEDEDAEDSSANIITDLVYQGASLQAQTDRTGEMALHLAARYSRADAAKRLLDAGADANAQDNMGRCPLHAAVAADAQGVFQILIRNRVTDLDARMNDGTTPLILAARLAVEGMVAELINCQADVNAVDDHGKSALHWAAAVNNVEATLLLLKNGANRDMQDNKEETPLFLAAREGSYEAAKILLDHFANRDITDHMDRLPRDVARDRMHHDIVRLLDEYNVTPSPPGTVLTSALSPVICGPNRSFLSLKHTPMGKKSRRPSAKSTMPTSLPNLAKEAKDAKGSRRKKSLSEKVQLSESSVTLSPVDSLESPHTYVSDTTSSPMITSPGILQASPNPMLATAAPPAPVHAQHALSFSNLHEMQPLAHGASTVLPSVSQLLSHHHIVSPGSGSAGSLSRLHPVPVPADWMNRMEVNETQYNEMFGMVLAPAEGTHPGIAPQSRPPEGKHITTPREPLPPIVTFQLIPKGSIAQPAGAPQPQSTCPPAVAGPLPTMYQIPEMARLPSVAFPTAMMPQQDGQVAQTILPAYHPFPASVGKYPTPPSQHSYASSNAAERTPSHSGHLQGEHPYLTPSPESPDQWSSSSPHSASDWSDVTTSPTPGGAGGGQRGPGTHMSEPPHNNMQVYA
Chain of Pro-neuregulin-1, membrane-bound isoform (Homo sapiens) (Q02297 whole entry, looked up, the tested form may be a part, canonical isoform): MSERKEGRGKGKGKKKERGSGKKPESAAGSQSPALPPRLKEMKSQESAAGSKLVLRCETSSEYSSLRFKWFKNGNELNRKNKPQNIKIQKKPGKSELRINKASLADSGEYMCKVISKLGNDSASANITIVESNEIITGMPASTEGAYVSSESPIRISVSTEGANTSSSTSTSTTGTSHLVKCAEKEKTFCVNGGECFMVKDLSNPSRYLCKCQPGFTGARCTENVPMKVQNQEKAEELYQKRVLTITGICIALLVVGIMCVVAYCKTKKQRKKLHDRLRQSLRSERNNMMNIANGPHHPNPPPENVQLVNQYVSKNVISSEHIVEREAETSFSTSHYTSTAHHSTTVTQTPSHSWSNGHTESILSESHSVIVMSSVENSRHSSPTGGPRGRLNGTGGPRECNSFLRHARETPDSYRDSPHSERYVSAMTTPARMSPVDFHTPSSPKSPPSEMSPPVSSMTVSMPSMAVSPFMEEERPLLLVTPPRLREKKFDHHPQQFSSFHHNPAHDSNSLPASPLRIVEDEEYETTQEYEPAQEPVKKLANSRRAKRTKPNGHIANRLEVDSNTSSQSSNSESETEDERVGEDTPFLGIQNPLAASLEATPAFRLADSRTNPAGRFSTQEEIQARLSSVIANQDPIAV

| Structure (SMILES) | composite z-score [1] | composite z-score [2] | composite z-score [3] | composite z-score [4] | composite z-score [5] | composite z-score [6] | composite z-score [7] | z-score [8] | composite z-score [9] | composite z-score [10] |
| --- | --- | --- | --- | --- | --- | --- | --- | --- | --- | --- |
| COCCOC(=O)N1C(=O)[C@@]2(c3cc(C#CCNC(N)=O)ccc31)[C@H](c1ccc(OCCO)cc1)N1[C@H](c3ccccc3)[C@H](c3ccccc3)OC(=O)[C@H]1[C@@H]2C(=O)NC[C@H](O)c1ccccc1 | -0.0349 | 0.907 | -0.0881 | 0.417 | 1.25 | 0.46 | 0.77 | 0.499 (inactive) | 0.506 | -0.215 |
| COCCOC(=O)N1C(=O)[C@@]2(c3cc(C#CCCO)ccc31)[C@H](C(N)=O)[C@H]1C(=O)O[C@H](c3ccccc3)[C@H](c3ccccc3)N1[C@@H]2c1ccc(OCCO)cc1 | -0.0241 | 0.657 | -0.0202 | 0.48 | 1.43 | 1.1 | 1.17 | 0.478 (inactive) | 0.439 | -0.0994 |
| CC(=O)NCCCC[C@@H]1NC(=O)[C@@H]2C[C@H](C(=O)NCCCCCCN)[C@H](c3cccc(OCCO)c3)N2C1=O | 0.501 | 0.43 | -0.0336 | 0.281 | -0.149 | 1.63 | 1.08 | 2.15 (inactive) | -0.0064 | -0.0296 |
| CC(C)OC(=O)CC(=O)CC(O)c1ccc([N+](=O)[O-])cc1 (stereo not given) | 0.231 | 0.219 | 0.0033 | 0.307 | 0.795 | 0.0916 | 0.438 | 0.719 (inactive) | 0.0731 | -0.123 |
| C=C(CCCC)/C(=C/C[C@H](OC(C)=O)c1ccc(OCCO)cc1)c1cc(C(=O)OC)ccc1OC | -0.321 | -0.137 | 0.0057 | 0.674 | -0.0254 | 1.04 | 1 | 8.65 (active) | -0.28 | -0.179 |
| NC(=O)N1C(=O)C2C(C1=O)C1C=C(CCCO)C2C(C2CC2)N1Cc1cccc(OC(F)(F)F)c1 (stereo not given) | -0.284 | 0.497 | -0.139 | -0.238 | -0.22 | 1.95 | 1.3 | 0.0154 (inactive) | -0.108 | -0.122 |
| COC(=O)C1=CC(CCCO)=CC(c2ccc(CN3CCCC3)cc2)N(Cc2cc3c(cc2Br)OCO3)C=C1C(=O)OC (stereo not given) | 0.942 | 1.66 | 0.19 | 1.26 | 1.61 | 2.4 | 1.18 | 0.046 (inactive) | 1.97 | 0.0605 |
| C=C(/C(=C/C[C@@H](OC(C)=O)c1ccc(OCCO)cc1)c1cc(C(=O)OC)ccc1OC)C(C)C | -0.247 | 0.239 | -0.155 | 0.29 | 0.355 | 1.67 | 0.945 | 2.89 (inactive) | -0.034 | 0.0024 |
| CN(C)C(=O)[C@@]1(Cc2ccccc2N=[N+]=[N-])N=C(c2ccc(OCCCO)cc2)O[C@H]1c1ccccc1 | 0.657 | 0.687 | 0.0282 | 0.359 | 1.63 | 1.2 | 1.32 | -1.75 (inactive) | 1.23 | 0.294 |
| C=CCN1C(=O)[C@]2(O[C@H](CCO)[C@@H]([Si](C)(C)c3ccc(OC)cc3)[C@@H]2C)c2cc(NC(=O)c3ccc(OC)cc3)ccc21 | -0.429 | 0.421 | -0.105 | 0.3 | 0.384 | 0.686 | 1.09 | -3.52 (inactive) | 0.346 | -0.204 |
| CCC(CC)C(O)C1C=CC2C(=O)N(c3ccccc3)C(=O)C2N1Nc1ccc([N+](=O)[O-])cc1 (stereo not given) | 0.453 | -0.0903 | 0.22 | 0.848 | 1.56 | 1.07 | 1.26 | -1.91 (inactive) | 0.944 | 0.327 |
| CC1(C)C(=O)C(c2ccccc2)=C2CN3C(=O)N(CCc4ccccc4)C(=O)C3(Cc3ccc(F)cc3)C=C21 (stereo not given) | 0.817 | -0.339 | 0.248 | 0.173 | 1.47 | 0.536 | 0.631 | 0.927 (inactive) | 1.58 | 0.0818 |
